Test results published in PubChem BioAssay.
Records with an inconclusive call do not appear. The source made the active and inactive calls. Unless noted, the limit is not given here; nearly all actives have AC50 up to about 26 µM.

Experiments:
[1] = growth inhibition of DIPG glioma cells, dose response, cell-based, SU-DIPG-XVII, MIPE5.0, CellTiter-Glo, qHTS (AID 1347060); conditions: SU-DIPG-XVII viability, CellTiter-Glo ATP luminescence;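 as to AC50: cells exposed to compound for 48 hours before viability readout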
[2] = growth inhibition of DIPG glioma cells, dose response, cell-based, SU-DIPG-XIII, MIPE5.0, CellTiter-Glo, qHTS (AID 1347064; cut-off not given, nearly all actives have AC50 up to about 23 µM;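 as to AC50: cells exposed to compound for 48 hours before the viability read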); conditions: SU-DIPG-XIII viability, CellTiter-Glo ATP luminescence
[3] = viability loss in pontine glioma line – cell-based, SU-DIPG-XXV, MIPE5.0, CellTiter-Glo, qHTS, dose response (AID 1347065); conditions: CellTiter-Glo ATP luminescence;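 also: cells exposed to compound for 48 hours before ATP readout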
[4] = JHH-DIPG-1 glioma cell viability, MIPE5.0 library, CellTiter-Glo luminescence, qHTS (AID 1347067); conditions: JHH-DIPG-1 glioma viability, CellTiter-Glo ATP luminescence;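 also: cells exposed to compound for 48 hours before readout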
[5] = SU-DIPG-XXV glioma cell viability, MIPE5.0 library, qHTS (AID 1347068; cut-off not given, nearly all actives have IC50 up to about 30 µM;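 as to IC50: cells exposed to compound for 48 hours before viability readout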)

COc1nc(OCc2cccc(-c3ccccc3)c2C)ccc1CNCCNC(C)=O
active: AC50 [1] 7.42 µM | AC50 [2] 8.33 µM | AC50 [3] 9.34 µM | AC50 [4] 9.34 µM | IC50 [5] 14.8 µM

C=CCN1C[C@H](C(=O)N(CCCN(C)C)C(=O)NCC)CC2c3cccc4[nH]cc(c34)C[C@H]21 (stereo not given in full)
inactive: outcome [1] | outcome [2] | outcome [3] | outcome [4] | outcome [5]

C[C@H](CN(C)C)Oc1nc(Nc2cc3cccc(Cl)c3cn2)cnc1C#N
inactive: outcome [5]
active: AC50 [1] 16.6 µM | AC50 [2] 13.2 µM | AC50 [3] 16.6 µM | AC50 [4] 8.33 µM

O=C([C@@H](Cc1cccc(C(F)(F)F)c1)NS(=O)(=O)c1cc(F)c2c(c1)CCNC2)N1CCCC1
inactive: outcome [1] | outcome [2] | outcome [3] | outcome [4] | outcome [5]

CC(=O)Nc1cc(Oc2ccc3c(nc(Nc4ccc(F)cc4F)n3C)c2C)ccn1
active: AC50 [1] 0.372 µM | AC50 [2] 4.17 µM | AC50 [3] 0.118 µM | AC50 [4] 0.525 µM | IC50 [5] 1.05 µM

COC[C@@H](c1ccc(C(F)(F)F)cc1)N1CCN(C2(C)CCN(C(=O)c3c(C)ncnc3C)CC2)C[C@@H]1C
inactive: outcome [1] | outcome [2] | outcome [3] | outcome [4] | outcome [5]

COc1cc2c(cc1O)CCN[C@]21CS[C@@H]2c3c(OC(C)=O)c(C)c4c(c3[C@H](COC1=O)N1[C@@H]2[C@H]2c3c(cc(C)c(OC)c3O)C[C@@H]([C@@H]1O)N2C)OCO4
active: AC50 [1] 0.000382 µM | AC50 [2] 0.00135 µM | AC50 [3] 0.00152 µM | AC50 [4] 0.000679 µM | IC50 [5] 0.0241 µM

CNS(=O)(=O)c1ccc2c(c1)/C(=C/c1[nH]c3c(c1CCCN1CCN(C)CC1)CCCC3)C(=O)N2
inactive: outcome [5]
active: AC50 [1] 7.42 µM | AC50 [2] 8.33 µM | AC50 [3] 7.42 µM | AC50 [4] 10.5 µM

CN1CCN(c2ccc3nc(-c4cc(C(C)(C)C)c(OCCCC(=O)NCCCN=[N+]=[N-])c(C(C)(C)C)c4)[nH]c3c2)CC1
active: AC50 [1] 10.5 µM | AC50 [2] 13.2 µM | AC50 [3] 7.42 µM | AC50 [4] 11.8 µM | IC50 [5] 9.34 µM

CC(=O)N1CCC[C@H]1C(=O)N[C@@H](Cc1cnc[nH]1)C(=O)N[C@@H](CO)C(=O)N[C@@H](CS)C(=O)N[C@@H](CC(N)=O)C(N)=O
inactive: outcome [1] | outcome [2] | outcome [3] | outcome [4] | outcome [5]

Nc1nc(Nc2ccc3c(c2)CC[C@@H](N2CCCC2)CC3)nn1-c1cc2c(nn1)-c1ccccc1CCC2
active: AC50 [1] 9.34 µM | AC50 [2] 16.6 µM | AC50 [3] 6.61 µM | AC50 [4] 20.9 µM | IC50 [5] 26.3 µM

CN1C(=O)N[C@@H](Cc2c[nH]c3c(Cl)cccc23)C1=O
inactive: outcome [1] | outcome [2] | outcome [3] | outcome [4] | outcome [5]

CN(Cc1ccc(/C=C/C(=O)NO)cc1)CC12CC3CC(CC(C3)C1)C2
active: AC50 [1] 0.833 µM | AC50 [2] 0.372 µM | AC50 [3] 0.263 µM | AC50 [4] 0.332 µM | IC50 [5] 2.95 µM

COc1ccc(N2C(=O)N(c3c(C)cccc3Cl)Cc3cnc(Nc4ccc(C5CCN(C)CC5)cc4OC)nc32)nc1
active: AC50 [1] 3.72 µM | AC50 [2] 9.34 µM | AC50 [3] 9.34 µM | AC50 [4] 16.6 µM | IC50 [5] 14.8 µM

COC(=O)N(C)c1c(N)nc(-c2nn(Cc3ccccc3F)c3ncccc23)nc1N
inactive: outcome [1] | outcome [2] | outcome [3] | outcome [4] | outcome [5]

COC(=O)Nc1cc(Nc2cc(NC3CC3)c3ncc(C#N)n3n2)c(Cl)c(N2CCN(C)CC2)c1
active: AC50 [1] 5.25 µM | AC50 [2] 3.72 µM | AC50 [3] 2.63 µM | AC50 [4] 2.95 µM | IC50 [5] 23.5 µM

CN1CC[C@@H](NC(=O)Nc2ccc(C#N)cc2)C[C@@H]1c1nc2ccccc2[nH]1
inactive: outcome [1] | outcome [2] | outcome [3] | outcome [4] | outcome [5]

C[C@@H]1N=C(N)NC(N(C)C)=N1
inactive: outcome [1] | outcome [2] | outcome [3] | outcome [4] | outcome [5]

Cc1cc(O)cc2c1[C@]1(C)CC[C@H]3C(C)(C)CCC[C@]3(C)[C@H]1C2
inactive: outcome [1] | outcome [2] | outcome [3] | outcome [4] | outcome [5]

COc1ccccc1C(=O)Nc1cc2c(cc1N1CCNC[C@H]1C)n(C)c(=O)n2C
inactive: outcome [1] | outcome [2] | outcome [3] | outcome [4] | outcome [5]

O=C(O)CNC(=O)c1nc(Cl)c2ccccc2c1O
inactive: outcome [1] | outcome [2] | outcome [3] | outcome [4] | outcome [5]

O=C(O)CC(C(=O)O)n1c(O)c(C2=c3cc(Br)ccc3=NC2=O)sc1=S (stereo not given)
inactive: outcome [1] | outcome [2] | outcome [3] | outcome [4] | outcome [5]

COc1cc(N2CCC(O)CC2)ccc1Nc1cc(Nc2ccccc2S(=O)(=O)C(C)C)c2cc[nH]c2n1
inactive: outcome [5]
active: AC50 [1] 23.5 µM | AC50 [2] 10.5 µM | AC50 [3] 7.42 µM | AC50 [4] 16.6 µM

COc1cc2c(Oc3ccc4[nH]c(C)cc4c3F)ccnc2cc1OCC1(N)CC1
active: AC50 [1] 3.32 µM | AC50 [2] 2.95 µM | AC50 [3] 2.95 µM | AC50 [4] 5.9 µM | IC50 [5] 16.6 µM

CN(C)CCNC(=O)COc1c2cccc1Cc1cccc(c1OCC(=O)NCCN(C)C)Cc1cccc(c1OCC(=O)NCCN(C)C)Cc1cccc(c1OCC(=O)NCCN(C)C)C2
inactive: outcome [1] | outcome [2] | outcome [3] | outcome [4] | outcome [5]
